High-throughput results as filed in PubChem BioAssay.
Most compounds without a hit are left out; they make up all but 7.4% or so of the library.
Luciferase inh: Firefly luciferase inhibition profiling of diverse chemical library using quantitative high-throughput screening. 76,000 compounds, 2.5% hits. Luciferin 4-monooxygenase (Photinus pyralis), P08659. Potency, µM (highest dose often 115 µM), hits mostly inhibitors. AID 1347043, 2019. purified P. pyralis luciferase, luminescence, biochemical; further: nearly all actives have a fitted effect of over 65% in size
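Luminescence read by CCD imager after adding enzyme (10nM final) to wells holding compound, titrated in qHTS. Substrates 10uM each D-luciferin and ATP; buffer 50mM Tris acetate pH 7.5, 10mM Mg acetate, Tween-20, BSA.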
HEK cytotox: Cytotoxic Profiling in HEK 293 Cell Line of Diverse Libraries Using Quantitative High-Throughput Screening; HEK 293 viability, ATP luminescence (CellTiter-Glo), 48-72 h; 94,000 compounds, 6.6% hits; Potency, µM (highest dose often 115 µM), actives largely listed as inhibitors; AID 1345083, 2018; further: nearly all actives have a fitted effect of over 60% in size
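Luminescence from cellular ATP, measured with CellTiter-Glo, indicates HEK 293 viability. Cells plated at 250 cells/well are treated with compound for 48 or 72 hr at 37 degree Celsius before reagent addition.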
NPR1 antag: Natriuretic polypeptide receptor (hNpr1) antagonism - Primary qHTS; Atrial natriuretic peptide receptor 1 (Homo sapiens), P16066; HEK293 hNpr1 GloSensor cGMP, ANP-stimulated luminescence; Potency, µM (top dose mostly 46.3 µM), usual class: inhibitors; 76,000 compounds, 1.6% hits; AID 1347048, 2019; calls by dose curve; further: nearly all actives have a fitted effect of over 60% in size
Target sequence (P16066 whole entry, looked up): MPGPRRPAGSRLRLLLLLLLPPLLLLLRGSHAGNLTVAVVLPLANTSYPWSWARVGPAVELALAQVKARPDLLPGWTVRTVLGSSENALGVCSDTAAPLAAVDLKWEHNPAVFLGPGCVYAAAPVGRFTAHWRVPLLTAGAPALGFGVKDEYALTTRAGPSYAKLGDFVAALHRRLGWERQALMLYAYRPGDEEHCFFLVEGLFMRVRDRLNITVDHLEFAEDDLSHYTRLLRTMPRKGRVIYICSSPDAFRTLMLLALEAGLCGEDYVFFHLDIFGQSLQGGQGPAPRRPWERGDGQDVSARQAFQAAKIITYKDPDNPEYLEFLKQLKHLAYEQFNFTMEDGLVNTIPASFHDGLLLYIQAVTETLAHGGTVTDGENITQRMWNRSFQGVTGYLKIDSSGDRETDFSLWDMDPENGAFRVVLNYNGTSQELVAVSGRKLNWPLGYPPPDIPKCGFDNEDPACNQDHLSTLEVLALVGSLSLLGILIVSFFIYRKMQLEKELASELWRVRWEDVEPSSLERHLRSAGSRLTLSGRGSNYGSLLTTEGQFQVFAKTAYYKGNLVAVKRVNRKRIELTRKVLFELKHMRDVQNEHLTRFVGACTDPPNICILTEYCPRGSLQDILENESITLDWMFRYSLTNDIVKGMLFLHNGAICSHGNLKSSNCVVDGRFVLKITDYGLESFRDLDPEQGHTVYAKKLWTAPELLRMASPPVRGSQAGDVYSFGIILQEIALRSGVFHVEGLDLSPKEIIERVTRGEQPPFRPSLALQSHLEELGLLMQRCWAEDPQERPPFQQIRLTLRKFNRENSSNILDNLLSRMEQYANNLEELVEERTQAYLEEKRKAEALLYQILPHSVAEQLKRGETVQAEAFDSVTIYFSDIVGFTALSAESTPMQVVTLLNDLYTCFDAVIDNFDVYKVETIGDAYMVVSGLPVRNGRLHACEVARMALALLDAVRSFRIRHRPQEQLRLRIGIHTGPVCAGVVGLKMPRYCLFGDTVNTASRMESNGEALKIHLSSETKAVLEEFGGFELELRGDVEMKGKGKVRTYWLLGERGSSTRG
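HEK293 cells stably expressing human Npr1 and cGMP GloSensor pGS-40F, loaded 2 h with 2% GloSensor reagent, given compound 30 min at room temperature. Luminescence read before and 20 min after 0.1 nM hNppA.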
SNCA viab count: GF-AFC viability counterscreen for inhibitors of alpha-synuclein gene (SNCA) expression. 150,000 compounds, 0.12% hits. Potency, µM (doses to about 57.1 µM), usual class: cytotoxic. HEK-293-SNCA-luc viability, GF-AFC fluorescence, 24 h; further: nearly all actives have a fitted effect of over 30% in size
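HEK-293-SNCA-luc cells (1500/well) plated 24 h, then exposed 24 h to a dilution series; GF-AFC added 30 min at 37C, fluorescence 405/540 nm; normalised to medium-only and DMSO wells, Hill fit.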
SNCA expr inhib: Primary qHTS assay for inhibitors of alpha-synuclein gene (SNCA) expression. Potency, µM (top dose mostly 57.2 µM), usual class: inhibitors. HEK-293 SNCA-luciferase knock-in, luminescence, 24 h. 140,000 compounds, 0.17% hits; further: nearly all actives have a fitted effect of over 45% in size
3T3 cytotox: Cytotoxic Profiling in NIH 3T3 Cell Line of Diverse Libraries Using Quantitative High-Throughput Screening; NIH 3T3 viability, CellTiter-Glo ATP luminescence, 48-72 h; Potency, µM (doses to about 96.7 µM), hits mostly inhibitors; 94,000 compounds, 4.3% hits; further: nearly all actives have a fitted effect of over 55% in size
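Cells were seeded at 400 per well, treated with pin-transferred compound, and kept 48 or 72 hr at 37 °C before CellTiter-Glo addition and luminescence imaging of cellular ATP.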
Numbers stand for hits; 0 = inactive; ? = inconclusive; - = not tested or not shown; [ ] = another dose, or the depositor's remark. Unless noted, the call rests on the fitted dose curve; in most records, active means well fitted curve in the direction sought with a large enough effect; inconclusive means small, poorly fitted or top-dose-only effect, or another doubt; inactive means no such curve, though single readings can be large; an effect the other way counts as inactive or inconclusive.

SMILES | Luciferase inh | HEK cytotox | NPR1 antag | SNCA viab count | SNCA expr inhib | 3T3 cytotox
CCN(C(=O)CN1C(=O)C(c2ccccc2)=NC12CCCCC2)c1cccc(C)c1 | 0 | 40µM | 0 | 0[12.5 µM] | 0 | ?
Cc1ccc(NC(=O)N2CCc3c(C(=O)NC(C)c4cccnc4)cccc32)cc1 (stereo not given) | 0.398µM | ? | 4.47µM | 0 | 3.98µM | ?
Cc1cc(F)ccc1OC1CN(Cc2ccc(C#N)cc2)C1 | 0 | 63µM | 0 | 0 | 0 | ?
CN1CCCC2(CCN(C(=O)CCc3ccccc3O)C2)C1=O (stereo not given) | 0 | 0 | 0 | 0 | 0 | 0
COc1ccc(-c2cc(N3CCCN(C(=O)Cc4cccc(F)c4)CC3)n[nH]2)cc1 | 0 | 39.8µM | 0 | 0 | 0 | ?
COC(=O)[C@@H]1Cc2c([nH]c3ccccc23)[C@H]2C[C@@H](NCc3cccs3)C[C@@H](c3ccc(F)cc3)N21 | 0 | ? | 0 | 0 | 0 | 79.4µM
CN(c1ccccc1)c1cc(=O)c2ccnc(-c3cncnc3)c2o1 | 0 | 0 | 0 | 0 | 0 | 79µM
COc1ccc(CC(=O)N2CCCN(c3cc(-c4ccc(Br)cc4)[nH]n3)CC2)cc1OC | 0 | ? | ? | 0 | ? | ?
COc1ccccc1CN1Cc2cc(NC(=O)c3ccc(Cl)cc3)ccc2OC(C)C1=O (stereo not given) | 0 | 25.1µM | 0 | 0 | 0 | ?
CN1CCc2c(sc3c2C(=O)NC(c2ccc(OC(=O)c4ccc(C(C)(C)C)cc4)cc2)N3)C1 (stereo not given) | - | - | - | ? | 1µM | -
Cn1nccc1C(=O)N1CCC(Oc2cccc(F)c2)C1 (stereo not given) | 0 | 0 | 0 | 0 | 0 | 0
O=C(O)CC[C@@H]1CN(C(=O)Cc2ccc(CO)cc2)CC[C@@H]1N1CCOCC1 | 0 | 0 | 0 | 0 | 0 | 0
COc1ccccc1C(=O)N1CCCC2(CC(c3cccnc3)=NO2)C1 (stereo not given) | - | 0 | - | 0 | 0 | 0
Cc1ccc(-c2cccc(CN3CCCC(NC(=O)Cc4ccccn4)C3)c2)cc1Cl (stereo not given) | - | 0 | - | 0 | ? | 25.1µM
COc1cccc(CC(=O)N2CCCN(c3cc(-c4ccccc4)[nH]n3)CC2)c1 | 0 | 35µM | 0 | 0 | ? | ?
CCOC(=O)C1(Cc2cccc(Cl)c2)CCCN(C(=O)c2csc(C(C)=O)c2)C1 (stereo not given) | ? | 40µM | 0 | 0 | 0 | 0
COc1cccc(OCc2nc3c(n2Cc2ccccc2)C(=O)N(CCOc2ccccc2)CCN3)c1 | 0 | 32µM | ? | 0 | 0 | 20µM
O=C(NCCOc1ccccc1)c1nc2c(o1)CCN(Cc1cccc(F)c1)CC2 | 0 | ? | ? | 0 | 0 | ?
COc1ccc(NC(=O)C2(C)CCCc3cnc(Nc4ccccc4)nc32)cn1 (stereo not given) | 0 | 89µM | 0 | ? | 0 | 79µM
O=C(Nc1ccc2c(c1)CN(Cc1ccccc1F)C(=O)CO2)c1ccc(Cl)cc1 | ? | 39.8µM | 0 | 0 | 0 | ?
CSc1ccc(-c2cccc(C(=O)NCC(=O)NCC(F)(F)F)c2)cc1 | - | ? | - | 0 | 0 | 0
COc1cccc(C(=O)N2CCCC2c2nc(C3CCOCC3)no2)c1 (stereo not given) | 0 | 0 | 0 | 0 | 0 | 0
CN(Cc1ccc(-c2ccccc2)cc1)C(=O)Cc1ccccn1 | ? | 63µM | ? | 0 | 0 | ?
O=C([C@H]1C[C@@H](O)[C@H](O)[C@@H]2N=C(Nc3ccc(Cl)cc3)S[C@@H]21)N1CCOCC1 | 0 | 0 | 0 | 0 | 0 | 0
CN(C)C[C@@H]1CN(Cc2ccccn2)C[C@H]1NC(=O)c1cccc(Cl)c1 | 0 | ? | 0 | 0 | 0 | ?
SMILES | Luciferase inh | HEK cytotox | NPR1 antag | SNCA viab count | SNCA expr inhib | 3T3 cytotox
COc1ccccc1C(=O)N1CCCn2nc(C)c(-c3ccccc3Oc3ccccc3)c21 | 0 | 100µM | 0 | 0 | 0 | ?
COC(=O)CNC(=O)C1CCCCN1Cc1ccc(-c2cccs2)cc1 (stereo not given) | - | ? | - | 0[12.5 µM] | 0 | ?
Cc1ccc([S+](=O)([O-])N2CCCC2C(=O)N2CCC(c3nc4ccncc4[nH]3)CC2)cc1 (stereo not given) | - | 0 | - | 0 | 0 | 0
COc1ccc(Nc2nccc3c(=O)cc(N4CCOCC4)oc23)cn1 | 0 | 0 | 0 | ? | ? | 89.1µM
CCOC(=O)C1(Cc2cccc(OC)c2)CCCN(C(=O)CCn2ccnc2C)C1 (stereo not given) | 0 | 0 | 0 | 0 | 0 | 0
C[S+](=O)([O-])N1CCN(C(=O)c2nc3cccnc3n(Cc3ccccc3)c2=O)CC1 | - | 0 | - | 0[12.5 µM] | 0 | 0
COc1ccc(CN2C=C(C(=O)OCc3nc(Cc4cccc(C)c4)no3)C(C)=NS2(=O)=O)cc1 | 0 | 0 | 0 | 0 | 0 | 0
CCCNc1cc(N2CCC(CCC(=O)NCc3cccc(OC)c3)CC2)ncn1 | ? | 0 | 0 | 0 | 2.2µM | 0
C#CCNC(=O)c1onc(-c2ccc(OC)cc2)c1[C@H](C)O | 0 | 0 | 0 | 0 | 0 | 0
COc1ccc2[nH]c3c(c2c1)CCN(C)C31CCN(C(=O)c2cc(C)[nH]n2)CC1 | 0 | ? | 0 | 0[12.5 µM] | 0 | 0
CC(C)(Oc1nn(CC2CCOCC2)c2ccccc12)C(=O)NCCc1cccnc1 | 0 | 0 | 0 | 0 | 0 | ?
CCCN(CCC)C(=O)C1COC2(CCCCC2)N1C(=O)c1ccccc1 (stereo not given) | 0 | 0 | 0 | 0 | 0 | 0
COc1ccc(C(=O)NC2CCN(Cc3cccc(-c4ccc(F)c(F)c4)c3)CC2)cc1 | - | ? | - | 0 | ? | 22µM
COc1ccc(-c2cc(N3CCCN(C(=O)Cc4ccc(Cl)cc4)CC3)n[nH]2)cc1 | 0 | 44.7µM | 0 | 0 | 0 | ?
COc1ccc(Nc2ccnc(N3CCN(C(=O)c4ccc(Cl)cc4)CC3)n2)cc1 | - | 18µM | - | 0 | 0 | 0
O=C(C1CCCCN1Cc1ccc(-c2ccsc2)cc1)N1CCC(Cc2ccccc2)CC1 (stereo not given) | - | ? | - | ? | ? | 35µM
O=C(NCC1CCOCC1)c1cnc2n[nH]c(-c3ccccc3)c2n1 | 0 | ? | 0 | 0 | ? | 79.4µM
Cc1ccccc1C(=O)N1CCC(n2cc(-c3nc(-c4ccccc4)no3)nn2)C1 (stereo not given) | ? | ? | 7.94µM | 0 | 0 | ?
COC1C(=O)N(c2cccc(F)c2)C12CCN(S(=O)(=O)Cc1ccccc1)CC2 (stereo not given) | 0 | ? | 0 | 0 | 0 | 0
Cc1oc(-c2cccc(Oc3ccccc3)c2)nc1CN1CC[C@H](N(C)C)C1 | 0 | ? | 0 | 0 | 0 | 79µM
O=c1cc(N2CCOCC2)oc2c(Nc3ccccc3)nccc12 | 0 | 0 | 0 | 0 | 0 | 39.8µM
